# Reference: PubChem BioAssay (EPA / NIEHS)
# Inconclusive results are not listed. Active and inactive are the calls of the source. Rule for the calls: active = hit-call score of the fitted dose curve at least 0.9, where 1 is the maximum; inconclusive = response in the unintended direction; inactive = score below 0.9.
# Assays:
# [1] = ACEA_ER_AUC_viability: ACEA Biosciences xCELLigence Real-Time Cell Analysis on Estrogen Receptor Agonism for Viability (AID 2283782);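 note: continuous compound exposure with impedance area under curve over 80 h; hit means loss of impedance signal meaning reduced cell growth or viability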
# Procedure, shortened: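 T-47D; phenol red-free RPMI1640 + 10% CS-FBS; 8 conc., 1:4 serial, max 100 uM final, ≤0.5% DMSO; n = 2; continuous exposure; impedance monitored to 80 h post-dose; AUC vs DMSO.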
# AR (gene 367) [2] = target: AR (gene 367) (UniProt P10275); experiment: ACEA_AR_antagonist_80hr: ACEA Biosciences xCELLigence Real-Time Cell Analysis on Androgen Receptor Antagonism for Proliferation (AID 2283787);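 note: 22Rv1 human prostate cancer cells with growth followed by electrical impedance; hits lower the impedance growth signal relative to DMSO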
# Procedure, shortened: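 Growth-kinetic antagonist readout in 22Rv1 cells, taken 80 h after continuous compound exposure. Activity fitted as signal loss relative to DMSO negative control.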
# AR (gene 367) [3] = target: AR (gene 367) (UniProt P10275); experiment: ACEA_AR_agonist_80hr: ACEA Biosciences xCELLigence Real-Time Cell Analysis on Androgen Receptor Agonism for Proliferation (AID 2283783);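 note: hits increase impedance growth signal above DMSO baseline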
# Procedure, shortened: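 Androgen-driven proliferation in 22Rv1 cells is tracked as electrical impedance, taken 80 h after continuous exposure to compound (eight concentrations, 1:4 steps, maximum 100 uM final). Activity is fitted in the positive direction with DMSO as baseline.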
# [4] = ATG_M_06_XSP2: Attagene TRANS-FACTORIAL Multi-Species (XSP2) HepG2 Assay for M06 Transcription Factor (Internal Marker) (AID 2283811);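 note: hits are increases in signal above the DMSO baseline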
# Procedure, shortened: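 HepG2, multiplexed reporter transfection; 24 h dosing; AR stimulated with 3 nM 6-alpha-fluorotestosterone + 1.5 nM norgestrel; RNA → RT-PCR → 6-FAM primer extension → HpaI → CE. Positive direction vs DMSO.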
# [5] = ATG_M_19_XSP1: Attagene TRANS-FACTORIAL Multi-Species (XSP1) HepG2 Assay for M19 Transcription Factor (Internal Marker) (AID 2283798)
# Procedure, shortened: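 HepG2 cells transiently transfected with multiplexed GAL4-UAS reporter units, dosed 24 h with 3 nM 6-alpha-fluorotestosterone present for partial AR stimulation. Reporter mRNA measured by RT-PCR with capillary electrophoresis; gain-of-signal fitted relative to DMSO.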
# [6] = ATG_M_32_XSP1: Attagene TRANS-FACTORIAL Multi-Species (XSP1) HepG2 Assay for M32 Transcription Factor (Internal Marker) (AID 2283799)
# Procedure, shortened: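 HepG2 cells transiently transfected with multi-species TRANS reporter units, dosed 24 h with 3 nM 6-alpha-fluorotestosterone present. Internal-marker reporter mRNA quantified by RT-PCR and capillary electrophoresis; positive-direction fit versus DMSO.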
# [7] = test system: zebrafish Peroxisome Proliferator-activated Receptor gamma (PPARg), gene 557037; experiment: ATG_zfPPARg_XSP1: Attagene TRANS-FACTORIAL Multi-Species (XSP1) HepG2 Assay for zebrafish Peroxisome Proliferator-activated Receptor gamma (PPARg) (AID 2283801)
# Procedure, shortened: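 HepG2 cells transiently transfected with GAL4-UAS reporter units including a zebrafish PPARg–GAL4 chimera, dosed 24 h with 3 nM 6-alpha-fluorotestosterone present. Reporter mRNA quantified by RT-PCR, FAM labelling, HpaI digestion and capillary electrophoresis; induction versus DMSO.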
# [8] = target: Nuclear receptor subfamily 1 group I member 2 (Mus musculus) (UniProt O54915); experiment: ATG_mPXR_XSP1: Attagene TRANS-FACTORIAL Multi-Species (XSP1) HepG2 Assay for mouse Pregnane X Receptor (PXR) (AID 2283803)
# Procedure, shortened: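 Transiently transfected HepG2 cells expressing a receptor-Gal4 chimera drive a GAL4-UAS reporter; 3 nM 6-alpha-fluorotestosterone included. Reporter mRNA read 24 h post-dose by RT-PCR and capillary electrophoresis; gain of signal relative to DMSO.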
# [9] = test system: turtle Thyroid Hormone Receptor, alpha (TRa), gene 101949057; experiment: ATG_trTRa_XSP1: Attagene TRANS-FACTORIAL Multi-Species (XSP1) HepG2 Assay for turtle Thyroid Hormone Receptor, alpha (TRa) (AID 2283806)
# Procedure, shortened: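 HepG2 cells transiently transfected with GAL4-UAS reporter units and chimeric receptor-Gal4 constructs, with 3 nM 6-alpha-fluorotestosterone present. Reporter mRNA was quantified 24 h after dosing by RT-PCR, 6-FAM labelling and capillary electrophoresis; gain of signal versus DMSO.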
# [10] = target: zebrafish Thyroid Hormone Receptor beta (TRb), thrb (gene 30607) (UniProt Q9PVE4); experiment: ATG_zfTRb_XSP1: Attagene TRANS-FACTORIAL Multi-Species (XSP1) HepG2 Assay for zebrafish Thyroid Hormone Receptor beta (TRb) (AID 2283809)
# Procedure, shortened: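 HepG2 cells transiently transfected with multiplexed GAL4-UAS reporter units expressing chimeric zebrafish TRb–Gal4. Dosed 24 h with 3 nM 6-alpha-fluorotestosterone present; reporter mRNA measured by RT-PCR, HpaI digestion and capillary electrophoresis; gain of signal versus DMSO.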
# [11] = ATG_XTT_Cytotoxicity_XSP1: Cytotoxicity Assessment in the Attagene TRANS-FACTORIAL Multi-Species (XSP1) HepG2 Assay (AID 2283810)
# Procedure, shortened: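 XTT viability readout taken at 24 hours post-dosing in HepG2 liver cells co-treated with 3 nM 6-alpha-fluorotestosterone. Signal loss relative to DMSO controls reflects cytotoxicity.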
# Sequence of AR (gene 367) (P10275 whole entry, looked up): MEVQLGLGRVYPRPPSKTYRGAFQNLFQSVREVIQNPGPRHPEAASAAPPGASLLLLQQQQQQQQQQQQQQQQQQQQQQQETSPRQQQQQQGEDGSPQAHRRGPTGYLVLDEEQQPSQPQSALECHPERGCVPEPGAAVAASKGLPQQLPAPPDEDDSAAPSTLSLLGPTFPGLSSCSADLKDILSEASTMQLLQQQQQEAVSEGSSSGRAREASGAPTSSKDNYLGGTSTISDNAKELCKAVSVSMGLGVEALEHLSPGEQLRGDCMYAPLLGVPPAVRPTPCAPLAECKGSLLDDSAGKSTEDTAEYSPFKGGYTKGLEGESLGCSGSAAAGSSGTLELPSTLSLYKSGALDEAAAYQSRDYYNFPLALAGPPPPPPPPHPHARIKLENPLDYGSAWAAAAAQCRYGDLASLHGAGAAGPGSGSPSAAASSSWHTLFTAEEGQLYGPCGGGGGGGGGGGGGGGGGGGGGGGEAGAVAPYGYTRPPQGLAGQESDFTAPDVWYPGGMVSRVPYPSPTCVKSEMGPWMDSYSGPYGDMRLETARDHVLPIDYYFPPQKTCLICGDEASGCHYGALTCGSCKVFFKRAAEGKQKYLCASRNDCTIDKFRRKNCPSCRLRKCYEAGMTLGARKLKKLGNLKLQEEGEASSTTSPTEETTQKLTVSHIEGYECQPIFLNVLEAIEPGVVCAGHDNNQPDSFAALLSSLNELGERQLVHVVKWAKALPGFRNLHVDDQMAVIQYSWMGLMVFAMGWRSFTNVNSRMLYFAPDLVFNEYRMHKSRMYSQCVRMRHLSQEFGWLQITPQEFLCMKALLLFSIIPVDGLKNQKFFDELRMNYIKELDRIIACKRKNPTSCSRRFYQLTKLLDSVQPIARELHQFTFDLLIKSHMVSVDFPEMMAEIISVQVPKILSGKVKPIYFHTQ
# Sequence of zebrafish Thyroid Hormone Receptor beta (TRb), thrb (gene 30607) (Q9PVE4 whole entry, looked up, the tested form may be a part): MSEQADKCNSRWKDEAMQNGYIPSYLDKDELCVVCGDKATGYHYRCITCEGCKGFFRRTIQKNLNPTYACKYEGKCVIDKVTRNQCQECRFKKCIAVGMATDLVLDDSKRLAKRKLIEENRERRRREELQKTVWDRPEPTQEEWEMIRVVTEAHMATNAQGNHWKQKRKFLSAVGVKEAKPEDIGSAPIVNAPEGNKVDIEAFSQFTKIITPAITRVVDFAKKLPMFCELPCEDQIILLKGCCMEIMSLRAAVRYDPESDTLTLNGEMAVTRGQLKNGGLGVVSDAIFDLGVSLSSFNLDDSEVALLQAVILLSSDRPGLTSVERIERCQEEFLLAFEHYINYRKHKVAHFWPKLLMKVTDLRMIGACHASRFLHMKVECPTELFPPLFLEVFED
# Sequence of Nuclear receptor subfamily 1 group I member 2 (Mus musculus) (O54915 whole entry, looked up, the tested form may be a part): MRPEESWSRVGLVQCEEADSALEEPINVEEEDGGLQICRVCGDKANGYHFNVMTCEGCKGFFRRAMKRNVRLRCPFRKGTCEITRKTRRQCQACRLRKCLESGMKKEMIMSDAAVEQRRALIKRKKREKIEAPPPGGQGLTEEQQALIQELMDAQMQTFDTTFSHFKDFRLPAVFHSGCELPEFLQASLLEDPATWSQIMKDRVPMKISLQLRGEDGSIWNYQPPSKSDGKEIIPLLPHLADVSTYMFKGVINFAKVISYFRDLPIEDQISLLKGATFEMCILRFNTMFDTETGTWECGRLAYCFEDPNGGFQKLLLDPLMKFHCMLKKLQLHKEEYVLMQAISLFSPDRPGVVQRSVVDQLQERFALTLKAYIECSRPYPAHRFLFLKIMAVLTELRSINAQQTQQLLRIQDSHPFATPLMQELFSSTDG
compound,measurement,setting,value
CC(CCO)CCCC(C)(C)O (stereo not given),AC50,[1],50.5 µM (active)
CCCCC[Si](OCC)(OCC)OCC,outcome,AR (gene 367) [2],inactive
CC(=O)OCCOC(C)=O,outcome,[1],inactive
C[Si](O[Si](C)(C)C)O[Si](C)(C)C,outcome,[1],inactive
same,outcome,AR (gene 367) [3],inactive
same,outcome,AR (gene 367) [2],inactive
CCCCCCCCCCCCCC(=O)O,outcome,[1],inactive
CCCOCC(C)O (stereo not given),outcome,[1],inactive
same,outcome,AR (gene 367) [3],inactive
O=c1cc(-c2ccccc2)oc2cc(O)cc(O)c12,AC50,AR (gene 367) [3],0.0729 µM (active)
same,outcome,AR (gene 367) [2],inactive
same,outcome,[4],inactive
C=CC(=O)NCOCC(C)C,outcome,[1],inactive
CN(C)C(=N)N=C(N)N,outcome,[1],inactive
same,outcome,[5],inactive
same,outcome,[6],inactive
same,outcome,[7],inactive
same,AC50,[8],64.4 µM (active)
same,outcome,[9],inactive
same,outcome,[10],inactive
same,outcome,[11],inactive
Cc1ccc(C(C)C)cc1O,outcome,[1],inactive
COc1ccc(O)cc1,outcome,[1],inactive
same,outcome,AR (gene 367) [2],inactive
O=Nc1ccc(Nc2ccccc2)cc1,AC50,[1],11.1 µM (active)
same,outcome,AR (gene 367) [3],inactive
same,outcome,AR (gene 367) [2],inactive
OCC(CO)(CO)COCC(CO)(CO)CO,outcome,[1],inactive
CCCCCNCCCCC,outcome,[1],inactive
CCC(=O)OCCC(C)CCC=C(C)C (stereo not given),AC50,[1],78.6 µM (active)
CCCCC/C=C/C=C/C=O,AC50,[1],81.1 µM (active)
c1ccc2[nH]ccc2c1,outcome,[1],inactive
same,outcome,AR (gene 367) [2],inactive
C=C(C)C(=O)O[C@H]1C[C@@H]2CC[C@@]1(C)C2(C)C,outcome,[1],inactive
O=C(O)c1cccc([N+](=O)[O-])c1,outcome,[1],inactive
CC1CCC2CC1C2(C)C (stereo not given),outcome,[1],inactive
CCCCCCCCCCCCCOS(=O)(=O)O,AC50,[1],73.8 µM (active)
same,outcome,AR (gene 367) [3],inactive
CC(C)c1ccc(C(C)C)cc1,outcome,[1],inactive
CC1(C)[C@H]2CC[C@]1(C)[C@H](O)C2,outcome,[1],inactive
[Ca+2],outcome,[1],inactive
CCC/C=C/C=O,outcome,[1],inactive
same,outcome,AR (gene 367) [2],inactive
BrC1CCC(Br)C(Br)CCC(Br)C(Br)CCC1Br (stereo not given),AC50,[1],8.63 µM (active)
same,outcome,AR (gene 367) [2],inactive
NCCCN1CCOCC1,outcome,[1],inactive
same,outcome,AR (gene 367) [2],inactive
CCN(CC)c1ccc(C(=C2C=CC(=[N+](CC)CC)C=C2)c2ccc(S(=O)(=O)O)cc2S(=O)(=O)[O-])cc1,outcome,AR (gene 367) [2],inactive
CCn1c2ccccc2c2cc(N)ccc21,outcome,[1],inactive
Clc1nc(C(Cl)(Cl)Cl)c(Cl)c(Cl)c1Cl,AC50,[1],24.1 µM (active)
